Several values for one entry are separate records, joined by “and”; a condition that tells them apart may be missing. Identical values can stand only once. Some compounds were tested as several samples or in several runs, with calls that do not always agree. Activity calls are given as the source filed them. How the source made its calls: active means hit-call score of the fitted dose curve at least 0.9, where 1 is the maximum; inactive means score below 0.9.
Key:
[1] = read-out: TIMP metallopeptidase inhibitor 1 (TIMP1), TIMP1 (gene 7076); experiment: BSK_hDFCGF_TIMP1: BioMAP Diversity Plus: hDFCGF Assay for TIMP metallopeptidase inhibitor 1 (TIMP1) Biomarker Activity (AID 2283062); conditions: primary human foreskin fibroblasts; actives raise or lower the signal
How it was run: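 Human skin fibroblasts (primary), hDFCGF system; compound exposure 24 h; TIMP-1 by ELISA; bidirectional fit vs DMSO negative control; overt cytotoxicity by SRB in parallel wells.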

[2] = read-out: Monokine induced gamma interferon (MIG), CXCL9 (gene 4283); experiment: BSK_hDFCGF_MIG: BioMAP Diversity Plus: hDFCGF Assay for Monokine induced gamma interferon (MIG) Biomarker Activity (AID 2283063); conditions: primary human foreskin fibroblasts; actives raise or lower the signal
How it was run: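 Chemicals were added to primary human foreskin fibroblast cultures, which were sampled 24 h later. MIG levels were then quantified by ELISA and responses fitted in both directions relative to DMSO.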

[3] = read-out: Matrix Metallopeptidase 1 (MMP1), MMP1 (gene 4312); experiment: BSK_hDFCGF_MMP1: BioMAP Diversity Plus: hDFCGF Assay for Matrix Metallopeptidase 1 (MMP1) Biomarker Activity (AID 2283064); conditions: primary human foreskin fibroblasts; actives raise or lower the signal
How it was run: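 Human foreskin fibroblasts exposed to chemical for 24 h; MMP1 detected by ELISA, with DMSO as baseline for bidirectional fitting.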

[4] = read-out: Plasminogen activator inhibitor-1 (PAI1), SERPINE1 (gene 5054); experiment: BSK_hDFCGF_PAI1: BioMAP Diversity Plus: hDFCGF Assay for Plasminogen activator inhibitor-1 (PAI1) Biomarker Activity (AID 2283066); conditions: primary human foreskin fibroblasts; actives raise or lower the signal
How it was run: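 Fibroblasts from human foreskin were treated with test chemical. After 24 h, PAI-1 was measured by ELISA. Activity was fitted in both directions relative to DMSO.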

[5] = read-out: Intercellular Adhesion Molecule 1 (ICAM1), ICAM1 (gene 3383); experiment: BSK_KF3CT_ICAM1: BioMAP Diversity Plus: KF3CT Assay for Intercellular Adhesion Molecule 1 (ICAM1) Biomarker Activity (AID 2283067); conditions: primary human keratinocytes with fibroblasts; actives raise or lower the signal
How it was run: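 ICAM-1 levels are measured by ELISA 24 h after dosing a primary human co-culture of keratinocytes and foreskin fibroblasts. Activity in either direction is fitted relative to DMSO vehicle.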

[6] = read-out: Interferon-gamma inducible Protein 10 (IP10), CXCL10 (gene 3627); experiment: BSK_KF3CT_IP10: BioMAP Diversity Plus: KF3CT Assay for Interferon-gamma inducible Protein 10 (IP10) Biomarker Activity (AID 2283068); conditions: primary human keratinocytes with fibroblasts; actives raise or lower the signal
How it was run: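 In a primary skin co-culture of keratinocytes and fibroblasts, IP-10 is quantified by ELISA at 24 h after dosing. SRB staining of parallel wells monitors overt toxicity. Curves are fitted both directions against DMSO.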

[7] = BSK_KF3CT_SRB: Viability Assessment in the BioMAP Diversity Plus: KF3CT Assay (AID 2283069); conditions: primary human keratinocytes with fibroblasts;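 further: read 24 h after compound addition; fitted for both signal gain and loss against DMSO baseline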
How it was run: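 Overt cytotoxicity is assessed as total protein by sulforhodamine B staining in parallel human skin co-cultures at 24 h after dosing. DMSO serves as negative control and baseline.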

[8] = read-out: Interleukin-1 alpha (IL1a), IL1A (gene 3552); experiment: BSK_KF3CT_IL1a: BioMAP Diversity Plus: KF3CT Assay for Interleukin-1 alpha (IL1a) Biomarker Activity (AID 2283070); conditions: primary human keratinocytes with fibroblasts; actives raise or lower the signal
How it was run: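 Readout is IL-1a level by ELISA, compared bidirectionally with DMSO as baseline. Cells: human keratinocytes co-cultured with foreskin fibroblasts, harvested 24 h post-dose.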

[9] = read-out: TIMP metallopeptidase inhibitor 2 (TIMP2), TIMP2 (gene 7077); experiment: BSK_KF3CT_TIMP2: BioMAP Diversity Plus: KF3CT Assay for TIMP metallopeptidase inhibitor 2 (TIMP2) Biomarker Activity (AID 2283071); conditions: primary human keratinocytes with fibroblasts; actives raise or lower the signal
How it was run: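 Chemicals were dosed onto human skin primary co-cultures of keratinocytes and foreskin fibroblasts, and TIMP-2 was measured by ELISA after 24 hours. Activity in either direction was fitted relative to DMSO.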

[10] = read-out: Transforming growth factor beta 1 (TGFb1), TGFB1 (gene 7040); experiment: BSK_KF3CT_TGFb1: BioMAP Diversity Plus: KF3CT Assay for Transforming growth factor beta 1 (TGFb1) Biomarker Activity (AID 2283072); conditions: primary human keratinocytes with fibroblasts; actives raise or lower the signal
How it was run: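 KF3CT co-culture (keratinocytes + fibroblasts), 24 h exposure → TGF-b1 ELISA → bidirectional fit, DMSO = baseline. Parallel SRB total-protein staining (0.1% SRB, 10% TCA fixation, 560 nm) for cytotoxicity.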

[11] = read-out: C-C motif chemokine 2 (Homo sapiens) (UniProt P13500); experiment: BSK_KF3CT_MCP1: BioMAP Diversity Plus: KF3CT Assay for Monocyte Chemoattractant Protein 1 (MCP1/CCL2) Biomarker Activity (AID 2283073); conditions: primary human keratinocytes with fibroblasts; actives raise or lower the signal
How it was run: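 ELISA readout of MCP-1 after 24 h chemical dosing of a human skin primary co-culture of keratinocytes and foreskin fibroblasts. Activity was fitted in both directions against DMSO.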

[12] = read-out: Matrix Metallopeptidase 9 (MMP9), MMP9 (gene 4318); experiment: BSK_KF3CT_MMP9: BioMAP Diversity Plus: KF3CT Assay for Matrix Metallopeptidase 9 (MMP9) Biomarker Activity (AID 2283074); conditions: primary human keratinocytes with fibroblasts; actives raise or lower the signal
How it was run: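 Values come from bidirectional fitting relative to DMSO of MMP-9 levels, which were measured by ELISA. Measurements were taken 24 h after chemical dosing of a keratinocyte and foreskin fibroblast co-culture.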

[13] = read-out: urokinase plasminogen activator (uPA), PLAU (gene 5328); experiment: BSK_KF3CT_uPA: BioMAP Diversity Plus: KF3CT Assay for urokinase plasminogen activator (uPA) Biomarker Activity (AID 2283075); conditions: primary human keratinocytes with fibroblasts; actives raise or lower the signal
How it was run: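 Values derive from bidirectional fitting against DMSO controls. Keratinocyte/foreskin fibroblast co-cultures received chemical; 24 h later uPA was detected by ELISA, with SRB total-protein staining in parallel wells for overt cytotoxicity.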

CD40, CD40 (gene 958) = experiment: BSK_LPS_CD40: BioMAP Diversity Plus: LPS Assay for CD40 Biomarker Activity (AID 2283076); conditions: primary human HUVEC with PBMC; actives raise or lower the signal
How it was run: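 Cells were dosed, incubated 24 h, then assayed for CD40 by ELISA. Gain or loss of signal was analysed relative to DMSO controls. The culture paired human umbilical vein endothelium with peripheral blood mononuclear cells.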

[14] = read-out: E-selectin (Homo sapiens) (UniProt P16581); experiment: BSK_LPS_Eselectin: BioMAP Diversity Plus: LPS Assay for Eselectin Biomarker Activity (AID 2283077); conditions: primary human HUVEC with PBMC; actives raise or lower the signal
How it was run: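 Primary human vascular co-culture (endothelium plus PBMC) was dosed with chemical, then E-selectin quantified by ELISA at 24 h. Endpoint values derive from bidirectional curve fitting relative to DMSO.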

[15] = read-out: Interleukin-8 (IL8), CXCL8 (gene 3576); experiment: BSK_LPS_IL8: BioMAP Diversity Plus: LPS Assay for Interleukin-8 (IL8) Biomarker Activity (AID 2283078); conditions: primary human HUVEC with PBMC; actives raise or lower the signal
How it was run: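 Readout is IL-8 by ELISA, taken 24 h after compounds were added to LPS-stimulated endothelial/PBMC co-cultures. Both increases and decreases relative to DMSO control were scored through bidirectional fitting.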

[16] = BSK_LPS_SRB: Viability Assessment in the BioMAP Diversity Plus: LPS Assay (AID 2283079); conditions: primary human HUVEC with PBMC;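 further: total protein by sulforhodamine B absorbance as a cytotoxicity measure; measured one day after compound addition; fitted in both directions against DMSO so loss or gain of signal counts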
How it was run: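 Readout is SRB absorbance at 560 nm (0.1% stain, TCA-fixed parallel cultures) as a total-protein cytotoxicity measure. Cells: primary human umbilical vein endothelium plus peripheral blood mononuclear cells, 24 h after chemical exposure; DMSO served as baseline.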

[17] = read-out: Interleukin-1 alpha (IL1a), IL1A (gene 3552); experiment: BSK_LPS_IL1a: BioMAP Diversity Plus: LPS Assay for Interleukin-1 alpha (IL1a) Biomarker Activity (AID 2283080); conditions: primary human HUVEC with PBMC; actives raise or lower the signal
How it was run: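 ELISA read-out of IL-1 alpha from a human primary vascular co-culture (endothelium plus PBMC) under LPS, sampled 24 hours post-dosing. Activity was fitted in both directions relative to DMSO controls.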

[18] = read-out: Monocyte Chemoattractant Protein-1 (MCP1), CCL2 (gene 6347); experiment: BSK_LPS_MCP1: BioMAP Diversity Plus: LPS Assay for Monocyte Chemoattractant Protein-1 (MCP1) Biomarker Activity (AID 2283081); conditions: primary human HUVEC with PBMC; actives raise or lower the signal
How it was run: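 Human endothelial–PBMC co-cultures were dosed with chemical, then LPS-driven MCP-1 levels were quantified by ELISA at 24 h. Activity in either direction was fitted versus DMSO negative control.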

[19] = read-out: Vascular cell adhesion molecule 1 (VCAM1), VCAM1 (gene 7412); experiment: BSK_hDFCGF_VCAM1: BioMAP Diversity Plus: hDFCGF Assay for Vascular cell adhesion molecule 1 (VCAM1) Biomarker Activity (AID 2283065); conditions: primary human foreskin fibroblasts; actives raise or lower the signal
How it was run: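 Human foreskin fibroblast primary cells, chemical exposure 24 h; VCAM-1 by ELISA; bidirectional fit, DMSO = negative control/baseline.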

Chain of E-selectin (Homo sapiens) (P16581 whole entry, looked up): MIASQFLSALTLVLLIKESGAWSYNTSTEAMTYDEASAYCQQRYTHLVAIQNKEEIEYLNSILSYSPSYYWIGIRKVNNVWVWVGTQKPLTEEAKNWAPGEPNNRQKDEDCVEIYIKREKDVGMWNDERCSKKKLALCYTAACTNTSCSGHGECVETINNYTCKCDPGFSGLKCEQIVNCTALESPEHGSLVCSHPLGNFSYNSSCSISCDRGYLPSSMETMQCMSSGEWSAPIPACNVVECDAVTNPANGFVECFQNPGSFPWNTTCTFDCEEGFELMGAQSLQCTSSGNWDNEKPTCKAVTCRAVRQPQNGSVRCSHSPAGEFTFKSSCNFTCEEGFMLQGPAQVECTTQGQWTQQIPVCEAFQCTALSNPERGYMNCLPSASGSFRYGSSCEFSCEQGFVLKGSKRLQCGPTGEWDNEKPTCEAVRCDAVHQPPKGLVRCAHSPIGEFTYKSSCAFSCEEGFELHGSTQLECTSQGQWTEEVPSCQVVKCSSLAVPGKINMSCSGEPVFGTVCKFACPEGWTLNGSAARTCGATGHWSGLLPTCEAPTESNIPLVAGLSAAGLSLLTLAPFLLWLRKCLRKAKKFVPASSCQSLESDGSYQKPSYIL

CNC[C@H](O)c1cccc(O)c1
outcome [1]: inactive
outcome [2]: inactive
outcome [3]: inactive
outcome [4]: inactive
outcome [5]: inactive
outcome [6]: inactive
outcome [7]: inactive
outcome [8]: inactive
outcome [9]: inactive
outcome [10]: inactive
AC50 [11]: 74.1 nM (active)
outcome [12]: inactive
outcome [13]: inactive
outcome (CD40, CD40 (gene 958)): inactive
outcome [14]: inactive
outcome [15]: inactive
outcome [16]: inactive
outcome [17]: inactive
outcome [18]: inactive

Nc1cc([N+](=O)[O-])ccc1Cl
outcome [1]: inactive
outcome [2]: inactive
outcome [3]: inactive
outcome [4]: inactive
outcome [5]: inactive
outcome [6]: inactive
outcome [7]: inactive
outcome [8]: inactive
outcome [9]: inactive
outcome [10]: inactive
outcome [11]: inactive
outcome [12]: inactive
outcome [13]: inactive
outcome (CD40, CD40 (gene 958)): inactive
outcome [14]: inactive
outcome [15]: inactive
outcome [16]: inactive
outcome [17]: inactive
outcome [18]: inactive

C[C@H]1C[C@@H]2[C@H]([C@@H](O)C[C@@]3(C)[C@H]2CC[C@]3(O)C(=O)CO)[C@@]2(C)C=CC(=O)C=C12
outcome [1]: inactive
outcome [2]: inactive
AC50 [3]: 150 nM (active) and 626 nM (active)
AC50 [4]: 0.15 µM (active)
outcome [4]: inactive
outcome [5]: inactive
outcome [6]: inactive
outcome [7]: inactive
outcome [8]: inactive
outcome [9]: inactive
outcome [11]: inactive
outcome [12]: inactive
outcome [13]: inactive
outcome (CD40, CD40 (gene 958)): inactive
outcome [14]: inactive
outcome [16]: inactive
outcome [17]: inactive
outcome [18]: inactive

CCCCCCCCC=O
outcome [1]: inactive
outcome [2]: inactive
outcome [3]: inactive
outcome [19]: inactive
outcome [4]: inactive
outcome [5]: inactive
outcome [6]: inactive
outcome [7]: inactive
outcome [8]: inactive
outcome [9]: inactive
outcome [10]: inactive
outcome [11]: inactive
outcome [12]: inactive
outcome [13]: inactive
outcome (CD40, CD40 (gene 958)): inactive
outcome [14]: inactive
outcome [15]: inactive
outcome [16]: inactive
outcome [17]: inactive
outcome [18]: inactive

CC(C)(COC(=O)c1ccccc1)COC(=O)c1ccccc1
AC50 [1]: 34.3 µM (active)
outcome [2]: inactive
outcome [3]: inactive
AC50 [4]: 32.9 µM (active)
outcome [5]: inactive
outcome [6]: inactive
outcome [7]: inactive
outcome [8]: inactive
outcome [9]: inactive
outcome [10]: inactive
outcome [11]: inactive
outcome [12]: inactive
outcome [13]: inactive
AC50 (CD40, CD40 (gene 958)): 32 µM (active)
outcome [14]: inactive
outcome [15]: inactive
AC50 [16]: 31.3 µM (active)
outcome [17]: inactive
outcome [18]: inactive

CC(=O)Nc1ccccc1O
outcome [1]: inactive
outcome [2]: inactive
outcome [3]: inactive
outcome [19]: inactive
outcome [4]: inactive
outcome [5]: inactive
outcome [6]: inactive
outcome [7]: inactive
outcome [8]: inactive
outcome [9]: inactive
outcome [10]: inactive
outcome [11]: inactive
outcome [12]: inactive
outcome [13]: inactive
outcome (CD40, CD40 (gene 958)): inactive
outcome [14]: inactive
outcome [16]: inactive
outcome [17]: inactive
outcome [18]: inactive
